Out of some 310,000 compounds screened, about 14,000 (4.5%) showed an effect of 50% or more. The effect is printed as a negative number. This excerpt belongs to a sample that is enriched for strong results.
Each compound was assayed against human ether-à-go-go-related gene (hERG) potassium channel (human, UniProt Q12809) (assay: primary screen, population patch clamp on CHO cells stably expressing hERG; higher = less effect of the substance).
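Note: peak tail current of the secondary pulse compared with the same well before compound.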

Sequence of human ether-à-go-go-related gene (hERG) potassium channel (Q12809 whole entry, looked up): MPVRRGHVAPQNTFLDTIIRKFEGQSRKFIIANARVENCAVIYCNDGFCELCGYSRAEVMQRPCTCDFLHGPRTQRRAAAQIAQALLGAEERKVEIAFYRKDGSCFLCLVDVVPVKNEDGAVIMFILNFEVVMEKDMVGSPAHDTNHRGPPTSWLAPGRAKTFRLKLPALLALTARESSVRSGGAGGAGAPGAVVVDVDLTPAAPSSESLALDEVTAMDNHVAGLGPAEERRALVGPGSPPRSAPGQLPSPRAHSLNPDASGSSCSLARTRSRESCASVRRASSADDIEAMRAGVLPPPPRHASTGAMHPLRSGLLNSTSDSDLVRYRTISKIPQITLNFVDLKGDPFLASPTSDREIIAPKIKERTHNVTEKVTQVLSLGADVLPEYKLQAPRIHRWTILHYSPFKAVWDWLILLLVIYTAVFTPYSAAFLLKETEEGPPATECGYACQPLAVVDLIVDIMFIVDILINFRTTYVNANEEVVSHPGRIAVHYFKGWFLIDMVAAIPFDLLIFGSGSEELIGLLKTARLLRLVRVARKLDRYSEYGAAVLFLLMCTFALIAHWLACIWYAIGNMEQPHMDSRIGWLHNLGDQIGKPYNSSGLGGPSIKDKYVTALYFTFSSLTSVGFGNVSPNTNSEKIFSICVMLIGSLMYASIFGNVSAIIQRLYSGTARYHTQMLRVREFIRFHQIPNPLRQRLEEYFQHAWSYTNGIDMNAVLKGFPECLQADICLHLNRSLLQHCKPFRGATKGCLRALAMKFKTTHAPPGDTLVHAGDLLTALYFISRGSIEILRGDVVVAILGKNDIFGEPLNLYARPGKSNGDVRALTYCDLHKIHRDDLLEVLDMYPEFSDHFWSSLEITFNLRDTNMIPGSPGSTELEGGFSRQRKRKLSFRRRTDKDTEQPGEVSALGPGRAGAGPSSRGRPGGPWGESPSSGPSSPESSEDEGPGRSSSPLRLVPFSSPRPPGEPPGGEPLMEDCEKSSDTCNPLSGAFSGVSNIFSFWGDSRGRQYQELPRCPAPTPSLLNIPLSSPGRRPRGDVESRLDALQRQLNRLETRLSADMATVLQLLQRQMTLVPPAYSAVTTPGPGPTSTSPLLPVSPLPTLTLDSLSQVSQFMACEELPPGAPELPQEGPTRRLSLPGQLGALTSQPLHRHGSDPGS

| SMILES | hERG current change (%, negative = inhibition) at 10uM [%] |
| --- | --- |
| Nc1c(Cl)cc(C(=O)c2c3ccc(C(F)(F)F)cc3[n+]([O-])n2CCC[NH3+])cc1Cl.[Cl-] | -57.6 |
| O=c1[nH]c(CN2CCc3ccccc3C2)nc2ccccc12 | 5.47 |
| O=C(OCC(O)CN1CCCCC1)C12CC3CC(CC(C3)C1)C2 (centres unmarked) | -16.3 |
| C/C(=N/Nc1ccnc2cc(Cl)ccc12)c1ccc(O)cc1 | -6.2 |
| CCCCn1c(N)c(N(CC(C)C)C(=O)C2CC(=O)N(c3ccc(CC)cc3)C2)c(=O)[nH]c1=O (centres unmarked) | 18.8 |
| Cc1ccc2nc(-c3ccc(SCC(=O)Nc4ccc5c(c4)OCCO5)nc3)[nH]c2c1 | -5.51 |
| O=C(CSc1nc2c(sc3ccccc32)c(=O)n1CCc1ccccc1)NCc1ccco1 | -8.32 |
| CC(NC(=O)C1CCC(CNC(=O)[C@@H]2Cc3ccccc3CN2)CC1)c1ccccc1 (some centres unmarked) | -4.23 |
| COc1ccc(OC)c(/C=N/NC(=O)CCN2CCN(C(c3ccccc3)c3ccccc3)CC2)c1 | -2.39 |
| Cc1ccc(CNc2nc3ccccc3n3nnnc23)cc1 | 10.6 |
| CS(=O)(=O)N1CCN(CC2CC3C=CC2C3)CC1.O=C(O)C(=O)O (centres unmarked) | 5.01 |
| CCOc1ccc(C(O)(CCC(C)C)C(CN2CCOCC2)c2ccccc2)cc1.Cl (centres unmarked) | 13.3 |
| C=CCc1ccc(OCCCCN2CCC(C)CC2)c(OC)c1 | -69.6 |
| NC(=O)c1ccccc1NC(=O)c1ccc2c(c1)OCO2 | 5.14 |
| O=C1N=C(N2CCN(c3ccccc3)CC2)S/C1=C\c1ccco1 | -66.1 |
| CC(=O)/C(C[N+]1(C)CCCCC1)=N\O.[I-] | 16.4 |
| CC(=O)N1CCN(C(=O)COc2ccccc2C(=O)Nc2ccccc2)CC1 | -53.2 |
| COC1CCN(Cc2c(C(=O)N3CCN(C4CCCCC4)CC3)nc3ccccn23)CC1 | 5.42 |
| CCN(CC)S(=O)(=O)c1ccc(N2CCOCC2)c(NCC(=O)Nc2ccc(F)cc2)c1 | 12.3 |
| O=C(COc1ccccc1)N1CCCC1 | 15.6 |
| COc1cccc(N2C(=O)CC(N3CCc4ccccc4C3)C2=O)c1 (centres unmarked) | 13.1 |
| O=C(NC1CC1)C1=C[C@@H](c2ccc(Br)cc2)C[C@@H](OCc2ccc(CO)cc2)O1 | -56.4 |

| SMILES | hERG current change (%, negative = inhibition) at 10uM [%] |
| --- | --- |
| CCOc1ccc(C(=O)CCN2CCCCCC2)cc1.Cl | -38.4 |
| CCCCOc1ccc(NC(=O)CSc2nnnn2C)cc1 | -2.43 |
| O=C(NCc1ccccc1F)C1CCC(=O)N(Cc2ccc(Cl)cc2)C1 (centres unmarked) | -42.1 |
| CN(CCCNC(=O)c1nn(C)c2c1CS(=O)(=O)c1ccccc1-2)Cc1ccccc1 | -46.9 |
| COc1ccc(CCNC(=O)c2ccc3ccccc3n2)cc1 | -5.65 |
| CC(=O)C(C)Oc1ccc2c3c(c(=O)oc2c1)CCCC3 (centres unmarked) | -12.8 |
| O=C(COc1ccc(Cl)cc1)N1CCN(C/C=C/c2ccccc2)CC1 | -70.7 |
| Cc1ccc(-n2nc3c(=O)n(C(C)C(=O)NCc4ccc(Cl)cc4)nc(C)c3c2C)cc1 (centres unmarked) | -63.5 |
| Cc1cccnc1NC(=O)c1cccc(S(=O)(=O)N2CCCC2)c1 | -8.13 |
| Cc1ccccc1CN(c1ccc(C(=O)Nc2cccnc2)cc1)S(C)(=O)=O | -9.59 |
| O=c1c2ccccc2n(Cc2ccc(Cl)cc2)c(=O)n1Cc1ccco1 | 4.77 |
| COc1ccc(C(=O)C2CCCN(C(=O)c3noc4c3CCCC4)C2)cc1F (centres unmarked) | -39.9 |
| CSCCC(C)N1CCC(Oc2ccc(C(=O)N3CCCC3)cc2)CC1 (centres unmarked) | -31.3 |
| COc1cc(C(=O)NC2CC3CCCC(C2)N3Cc2ccccc2)cc(OC)c1OC (centres unmarked) | 8.89 |
| O=C(O)CCC(=O)N1CCN(c2ccc(C(=O)c3ccc(F)cc3)cc2)CC1 | 0.927 |
| COc1ccc(N=NC2=C(O)CC(C)(C)CC2=O)cc1 | -9.39 |
| COc1cc(Br)cc(CN2CCN(C/C=C/c3ccccc3)CC2)c1O | -32.1 |
| CCNc1nc(NCC)nc(N/N=C/c2ccccc2)n1 | 4.81 |
| CCOc1ccc(C(=O)COC(=O)CNC(=O)C2CCCCC2)cc1 | -0.0501 |
| O=C(Nc1ccccc1)C1CC(=O)N(Cc2ccccc2)C1 (centres unmarked) | 2.14 |
| O=C(CCCNC(=O)/C(=C/c1ccc(F)cc1)NC(=O)c1ccccc1)OCc1ccccc1 | -64.3 |
| Cc1ccc(NC(=O)CN2CCC(NC(=O)c3cccc(F)c3)CC2)cc1C | -41.3 |

Reference: paper PMC4336329 (PLoS ONE, 2015)
